A selection: hits, their analogues and other compounds. The true share with any hit is near 1.1%.
DUSP3 inh = inhibitors of human VHR1 phosphatase (DUSP3). P51452. recombinant VHR phosphatase, pNPP absorbance. inhibition, % at 13.3 µM. 290,000 tested, 0.52% active. AID 1654; in the data active = inhibition above about 50%
Target sequence (P51452 whole entry, looked up): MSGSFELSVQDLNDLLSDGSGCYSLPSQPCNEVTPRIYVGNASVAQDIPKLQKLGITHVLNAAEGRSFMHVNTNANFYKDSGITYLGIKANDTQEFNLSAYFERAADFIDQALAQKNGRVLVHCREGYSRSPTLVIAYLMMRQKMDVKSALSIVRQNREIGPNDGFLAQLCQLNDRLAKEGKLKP
BJeLR lethal = BJeLR cell viability loss; BJeLR (HRASV12) viability, CellTiter-Glo ATP luminescence, 48 h; inhibition, % (concentration not given with the values); 300,000 tested, 0.17% active; AID 1554; in the data active = inhibition above about 50%
PrPC surface inh = reduces human prion protein on the cell surface; P04156; cell surface PrPC, TR-FRET read-out; inhibition, % at 13.8 µM; 370,000 tested, 0.43% active; AID 720596; in the data active = inhibition above about 24%; note: 0% = median of the test wells and 100% = reference compound wells
3CLpro inhibitor = SARS-CoV 3CLpro protease inhibition; inhibition, % at 6 µM; recombinant SARS-CoV 3CLpro, quenched FRET peptide cleavage; 290,000 tested, 0.14% active; P0C6X7; in the data active = inhibition above about 12%
* hit, by the source's call; x = not tested or not shown; ! = not confirmed by another sample.

SMILES	DUSP3 inh	BJeLR lethal	PrPC surface inh	3CLpro inhibitor
CC(/C=C1\SC(=S)N(c2ccc(C(=O)O)cc2)C1=O)=C\c1ccccc1	53*	-1	1	0
CC[n+]1c(/C=C/Nc2ccccc2)sc2ccccc21	6	11	-7	5
CCOc1cc(C(=O)NCCN2C(=O)S/C(=C\c3cccnc3)C2=O)cc(OCC)c1OCC	53*	-9	8	2
Cc1cccc2c1ncc1c(=O)n(-c3ccccc3)[nH]c12	57*	1	0	0
COc1cc(NC(=O)c2ccc(NS(=O)(=O)c3c(C)noc3C)cc2)cc(OC)c1	11	-18	-3	7
CCC[C@H]1CN(c2ccc(OC)cc2)C(=O)[C@@H]1CC(=O)NC	x	x	10	x
Oc1ccc(C[C@H]2CNC(=S)N2CC2CCCN2C[C@H](Cc2ccc(O)cc2)N2C[C@H](Cc3ccc(O)cc3)N(CC3CCCCCC3)C2=S)cc1 (stereo partly specified)	x	x	-6	x
COc1ccc(C2C([N+](=O)[O-])=C(N)Oc3c2c(=O)oc2ccccc32)cc1 (stereo unspecified)	36	1	x	-3
Brc1ccc2nc(-c3ccco3)c(Cc3ccsc3)n2c1	x	x	34*	x
Cc1cc(C)cc(C(=O)Nc2c3c(nn2C(C)(C)C)CS(=O)(=O)C3)c1	51*	-6	-4	-3
Cc1c2cc(O)c(=O)cc-2oc2cc(O)c(O)cc12	122*!	19	60*	0
CCN1/C(=C/C=C/C=C/C=C/c2sc3ccccc3[n+]2CC)Sc2ccccc21	2	63*	-3	-1
Cc1ccc(-c2ccc(/C=C(\C#N)C(=O)Nc3cc(C)nn3-c3ccccc3)o2)cc1	-12	5	x	0
COC(=O)C1CN(Cc2ccccc2)C(=O)C1=O (stereo unspecified)	x	x	2	x
Cn1c(=O)[nH]c(=O)c2c1nc(N)n2Cc1ccccc1	52*	-1	0	-2
Cc1ccc(C)c(Cn2nc(-c3ccccc3)ccc2=O)c1	53*	-2	1	6
Cc1ccc(-c2nn(CC(=O)NCc3cc(-c4nn(C)c(=O)c5ccccc45)ccc3C)c(=O)c3ccccc23)cc1	2	125*	0	2
C[C@H]1[C@H](c2ccccc2)Oc2ccc(Cl)cc2S(=O)(=O)N1C[C@@H]1CCCN1C(=O)OC(C)(C)C	x	x	4	x
COc1ccc(C(=O)c2cc([N+](=O)[O-])ccc2N2CCOCC2)cc1	-4	59*	-11	6
COC(=O)c1[nH]c2ccccc2c1CN1CCOCC1	56*	-5	6	-1
CC1C(=O)OC(c2ccc(Cl)cc2)C(C)(C)C1=O (stereo unspecified)	-4	-2	4	-4
CCC(=O)N1N=C2CC(C)(C)OCC2C1c1ccccc1 (stereo unspecified)	51*	8	7	4
COc1ccc(N2CCN(CC(=O)Nc3ncc(C)s3)CC2)cc1	16	-26	0	3
COc1ccc2c(c1)[C@@]1(NCCc3c1[nH]c1ccc(OC)cc31)C(=O)N2	x	x	1	x
CCc1nc2c(OCC3COc4ccccc4O3)cccn2c1N(C)C(=O)c1ccccc1F (stereo unspecified)	x	x	7	x
SMILES	DUSP3 inh	BJeLR lethal	PrPC surface inh	3CLpro inhibitor
COc1ccc(NC(=S)N(C(C)C)C2CCN(C(C)C)CC2)cc1Cl	53*	-4	x	-3
COC(=O)c1cc(NC(=O)CSc2nnc(N)s2)ccc1Cl	17	4	9	-2
CCC1CCCCN1CCCNC(=O)Cn1cc2c(n1)-c1c(oc(C(=O)N3CCCC3)c1C)CC2 (stereo unspecified)	56*	8	-7	7
O=C(NC1CCCCC1)C1CCCN1S(=O)(=O)c1ccc(Cl)cc1 (stereo unspecified)	53*	-4	-3	-5
CCOc1ccc(C(=O)c2cc([N+](=O)[O-])ccc2N2CCOCC2)cc1	0	53*	-3	0
Cc1ccc(S(=O)(=O)NCC(c2cccnc2)N2CCN(Cc3ccccc3)CC2)cc1 (stereo unspecified)	-13	-3	-10	-1
CC(NC(=O)CCC(=O)c1cccs1)c1ccccc1 (stereo unspecified)	x	7	-3	x
CSc1ccc(C(=O)C2CCCN(C(=O)CCc3cnn(C)c3)C2)cc1 (stereo unspecified)	50*	5	-1	-2
COc1ccc2oc(=O)c(C(=O)N3CCN(C(=O)c4ccco4)CC3)cc2c1	7	-9	-8	8
O=C(O)c1ccc(CN2C[C@@H](CO)O[C@@H](n3cnc4c(Nc5ccccc5)ncnc43)C2)cc1	x	x	-2	x
CCOC(=O)N=Nc1c2ccccc2c2nc3no[nH]c3nc12	26	54*	-5	1
Cc1cc(C)nc(NS(=O)(=O)c2ccc(NC(=O)CSc3nc4ccccc4[nH]3)cc2)n1	7	-3	0	-3
CSc1ncc(Cl)c(C(=O)NCc2cccnc2)n1	52*	0	6	3
COc1ccccc1CNC(=O)C1Cc2cc(S(=O)(=O)N3CCCC3)ccc2N1C(C)=O (stereo unspecified)	8	-16	3	-6
C[C@@H]1CN([C@H](C)CO)C(=O)CCCn2nncc2CO[C@@H]1CN(C)C(=O)c1ccccc1	x	x	-10	x
COCC(=O)N(c1ccc(C(C)(C)C)cc1)C(C(=O)NC(C)(C)C)c1cccnc1 (stereo unspecified)	x	x	-3	x
CCN(CC)c1c([N+](=O)[O-])c(=O)n(C)c2ccccc12	20	14	-1	2
Cc1ccc(/C=N\NC(=O)COc2ccc(C)cc2[N+](=O)[O-])cc1	12	-8	-2	5
NS(=O)(=O)c1ccc(CNC(=O)c2ccc(S(=O)(=O)NCc3ccco3)cc2)cc1	x	x	3	x
c1ccc(-c2csc(Nc3ncccn3)n2)cc1	55*	5	-5	5
C=CCn1c(=NC(=O)c2cccs2)sc2cccc(OC)c21	6	-7	-4	-7
Nc1[nH]c(C(=O)c2ccc(Br)cc2)c(-c2ccccc2Cl)c1C(=O)NCCc1c[nH]c2ccccc12	x	x	-1	x
CCOc1ccc(-n2c(SCC(=O)Nc3ccc(S(=O)(=O)Nc4nccs4)cc3)nnc2-c2ccc(C(C)(C)C)cc2)cc1	x	x	0	x
Cc1ccc(CSc2ccc(-c3ccco3)nn2)cc1	53*	-1	9	-1
CCOC(=O)[C@]12Cc3ccc(C)cc3[C@H]1N(C1CCCCC1)C(=O)c1cc(OC)ccc12	x	x	36*	x
SMILES	DUSP3 inh	BJeLR lethal	PrPC surface inh	3CLpro inhibitor
COc1ccccc1NC(=O)C1CCCN1S(=O)(=O)c1cccc2nsnc12 (stereo unspecified)	2	0	x	-2
COc1ccc(-c2cc(=O)oc3cc(OC(C)C(=O)O)ccc23)cc1 (stereo unspecified)	26	-4	-17	4
COc1ccc(OCc2cc(/C=N\NC(=O)c3ccccc3)ccc2OC)cc1	22	21	3	3
Cn1c(N/N=C2\CCCc3ccccc32)nc2c1c(=O)n(Cc1ccc(F)cc1)c(=O)n2C	60*	3	-2	2
Cc1c(OCC(=O)NC2CC(C)(C)NC(C)(C)C2)ccc2c3c(c(=O)oc12)CCC3	15	-6	2	-7
COC(=O)[C@]12C[C@H](CC(=O)NCCCCc3ccccc3)C(=O)N(Cc3ccco3)C1=C[C@H](C(C)(C)C)O[C@@H]2C	x	x	-1	x
O=C(NN=C1CCCC1)c1cccc(Br)c1	54*	-3	10	-2
CC1CC(C)CN(S(=O)(=O)c2ccc(C(=O)NCCCn3ccnc3)cc2)C1 (stereo unspecified)	1	109*	x	-2
O=C(N/N=C\c1c(O)ccc2ccccc12)c1ccc(S(=O)(=O)N2CCCCC2)cc1	17	77*	-5	-6
CCCCCCN1C=CC(=C2C(=O)c3ccccc3C2=O)C=C1	20	16	-2	-2
COC(=O)C1=C(C)N(Cc2ccccc2)C(=NCc2cccc(C(F)(F)F)c2)N[C@H]1c1cccc(F)c1	17	99*	-4	-9
COc1ccc(N2C(=O)/C(=C/c3ccc(C)o3)C(=O)NC2=S)cc1	-4	51*	8	0

Screens deposited in PubChem by several laboratories.
